Results published in the supplement of paper PMC10127200.
Where a name gives a salt, the structure may show the parent alone.

The compounds below were run on HEPG2 (assay: Euclidean distance of Cell Painting phenotypic profile (signed KS, 77 features) to DMSO centroid (dimensionless distance); 5 or 10 uM (library dependent); higher = stronger phenotypic change vs DMSO (phenoactivity)). Conditions: 48 h.
How it was run: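 At 10 or 5 uM, as set by the library, and 0.1% DMSO final, compounds were applied for 48 h to five cancer lines and one healthy fibroblast line. Stained cells were imaged confocally at 20X in 9 fields per well, and Harmony extracted 77 features scored as signed Kolmogorov-Smirnov statistics against vehicle wells on the same plate. Profiles underwent plate-position correction, correlation weighting and replicate averaging at the top dose. Phenoactivity is the Euclidean distance from each such profile to the median vehicle profile.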

Structure (SMILES)	Euclidean distance
CNC(=O)c1c(C)oc2cc(Oc3ncnc4cc(OC)c(OC)cc34)ccc12 [Fruquintinib]	0.855
CCOC(=O)N[C@@H]1CC[C@@H]2[C@@H](C1)C[C@H]1C(=O)O[C@H](C)[C@H]1[C@H]2/C=C/c1ccc(-c2cccc(F)c2)cn1 [Vorapaxar]	1.49
CC(C)(C)CC(C)(C)c1ccc(O)c(Cc2ccc(Cl)cc2Cl)c1 [Clofoctol]	0.886
COc1ccc2cc1Oc1ccc(cc1)C[C@H]1c3cc(c(OC)cc3CCN1C)Oc1c(OC)c(OC)cc3c1[C@H](C2)N(C)CC3 [Tetrandrine]	1.84
CNC(=O)c1cc(COc2nnc(Nc3ccc(Cl)cc3)c3ccoc23)ccn1 [Telatinib]	1.41
CC(C)Oc1ccc(-c2nn([C@@H](C)c3oc4ccc(F)cc4c(=O)c3-c3cccc(F)c3)c3ncnc(N)c23)cc1F [umbralisib (TGR-1202)]	1.81
C=CC(=O)N1CC/C(=C\c2ccc(F)c([N+](=O)[O-])c2)C(=O)/C(=C/c2ccc(F)c([N+](=O)[O-])c2)C1	5.06
NC(=O)c1nc(F)cnc1O [Favipiravir (T-705)]	0.762
Cn1ccnc1S [Methimazole]	1.08
CCCCCCCCCC(=O)N[C@@H](Cc1c[nH]c2ccccc12)C(=O)N[C@H](CC(N)=O)C(=O)N[C@@H](CC(=O)O)C(=O)N[C@@H]1C(=O)NCC(=O)N[C@@H](CCCN)C(=O)N[C@@H](CC(=O)O)C(=O)N[C@H](C)C(=O)N[C@@H](CC(=O)O)C(=O)NCC(=O)N[C@H](CO)C(=O)N[C@@H]([C@H](C)CC(=O)O)C(=O)N[C@@H](CC(=O)c2ccccc2N)C(=O)O[C@@H]1C [Daptomycin]	0.461
COC(=O)CCc1ccc(OCC(O)CNC(C)C)cc1 (configuration not stated) [Esmolol HCl]	0.386
c1ccc(C2CN3CCSC3=N2)cc1 (configuration not stated) [Tetramisole HCl]	1.31
N#C[C@@H]1C[C@@H]2C[C@@H]2N1C(=O)[C@@H](N)C12CC3CC(CC(O)(C3)C1)C2 [Saxagliptin hydrate]	0.598
CN(C(=O)c1ccc(F)cc1C(F)(F)F)C1CCN(c2nnc(-c3ccnn3C)c3ccccc23)CC1	1
COC(=O)C1=C(C#N)NC(C)=C(C(=O)OC(C)C)C1c1cccc([N+](=O)[O-])c1 (configuration not stated) [Nilvadipine]	0.907
CCC(NC(C)C)C(O)c1ccc(O)c(O)c1 (configuration not stated) [Isoetharine Mesylate]	0.832

Structure (SMILES)	Euclidean distance
CC12CCC(CC1)C(C)(C)O2 [Eucalyptol]	0.869
Cc1nnc(C(=O)NC(C)(C)c2nc(C(=O)NCc3ccc(F)cc3)c(O)c(=O)n2C)o1 [Raltegravir (MK-0518)]	0.537
Cc1c(OCC(F)(F)F)ccnc1C[S+]([O-])c1nc2ccccc2[nH]1 (configuration not stated) [Lansoprazole]	1.08
C[C@@H](O)[C@H]1C(=O)N2C(C(=O)O)=C(S[C@@H]3CN[C@H](C(=O)Nc4cccc(C(=O)O)c4)C3)[C@H](C)[C@H]12 [Ertapenem sodium]	0.854
C=CCc1ccc(O)c(-c2cc(CC=C)ccc2O)c1 [Magnolol]	0.94
O=c1c(-c2ccc(O)cc2)coc2cc(O[C@@H]3O[C@H](CO)[C@@H](O)[C@H](O)[C@H]3O)ccc12 [Daidzin]	0.745
Nc1[nH]cnc2ncnc1-2 [Adenine HCl]	0.46
OCCOCCN1CCN(C2=Nc3ccccc3Sc3ccccc32)CC1 [Quetiapine]	1.02
C=C(C)[C@@H]1CC=C(CO)CC1 [Perillyl alcohol]	1.09
CC(C)n1c(/C=C/C(O)CC(O)CC(=O)O)c(-c2ccc(F)cc2)c2ccccc21 (configuration not stated) [Fluvastatin Sodium]	1.86
C=C1C(=O)O[C@@H]2/C=C(\C)CC/C=C(\C)CC[C@@H]12 [Costunolide]	1.29
CCCCC1(COC(=O)CCC(=O)O)C(=O)N(c2ccccc2)N(c2ccccc2)C1=O [Suxibuzone]	0.518
O=C(/C=C/C=C/c1ccc2c(c1)OCO2)N1CCCCC1 [Piperine]	0.563
CC(C)C(=O)Nc1ccc([N+](=O)[O-])c(C(F)(F)F)c1 [Flutamide]	0.723
CN[C@@H]1CCc2[nH]c3ccc(C(N)=O)cc3c2C1 [Frovatriptan Succinate]	0.505
COc1ccc2cc3[n+](cc2c1OC)CCc1cc2c(cc1-3)OCO2 [Berberine chloride]	1.41
